This is part of a sample that, as a whole, favours compounds with a hit. Of some 83,000 tested, about 20% had one in any assay.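 The test compound was applied at a single concentration to cells in 96-well plates for 48 hours, and percent growth was recorded.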 The source made the active and inactive calls. The calls were made as follows: active = growth percent below 10; inactive = the rest.
Key:
Assay in all cases: NCI-60 one-dose screen, 48 h (100 = growth as untreated, 0 = no growth, -100 = all killed)
Details in all cases: 10 µM unless noted
[1] = test system: HCT-15 colon
[2] = test system: HT29 colon
[3] = test system: SNB-75 CNS
[4] = test system: SNB-19 CNS
[5] = test system: U251 CNS
[6] = test system: PC-3 prostate
[7] = test system: SK-MEL-5 melanoma
[8] = test system: UACC-62 melanoma
[9] = test system: LOX IMVI melanoma
[10] = test system: SK-MEL-28 melanoma

Measured: growth

CN1CCN(c2ccc(Nc3nc(NCCNS(=O)(=O)c4ccc5ccccc5c4)c4sccc4n3)cc2)CC1
inactive: [3] 78% | [4] 90.6% | [5] 13.4% | [6] 76% | [7] 86.1% | [8] 66.5% | [10] 74.4%
active: [1] 7.96% | [2] 8.55% | [9] -77.3%

CN(C)CC(=O)Nc1nc(-c2cccc(NS(=O)(=O)c3cccc4c(N(C)C)cccc34)c2)cs1
inactive: [1] 75.8% | [2] 94.3% | [3] 95.6% | [4] 88.8% | [5] 83.4% | [6] 72% | [7] 63.4% | [8] 72.5% | [9] 95.3%

CC1=C(SCC(=O)OCCCCCC(C)C)C(=O)c2ccccc2C1=O
inactive: [1] 89.3% | [2] 106% | [3] 91.1% | [4] 91.1% | [5] 92% | [6] 68.8% | [7] 91.8% | [8] 86.2% | [9] 93.2%

N#Cc1nc(-c2ccccc2)oc1N1CCC(C2(C(F)(F)F)N=N2)CC1
inactive: [1] 102% | [2] 102% | [3] 98.7% | [4] 102% | [5] 97.5% | [6] 97% | [7] 99.2% | [8] 93.4% | [9] 97.1% | [10] 119%

Cc1[nH]c(C(=O)Nc2ccc(C(=O)NCC3CCNCC3)cc2OC(C)C)c(Cl)c1Cl
inactive: [1] 93.7% | [2] 40.6% | [3] 44.8% | [4] 64.2% | [6] 61.6% | [7] 95.9% | [8] 98.8%
active: [5] 8.95% | [9] 9.32%

CC(C)C(/C=C/c1[nH]ncc1-c1cc(Cl)ccc1O)N1CCOCC1 (centres undefined)
inactive: [1] 94.9% | [2] 104% | [3] 65.3% | [4] 99.5% | [5] 97.3% | [6] 84.7% | [7] 95% | [8] 87.1% | [9] 98.8%

Cc1ccc(OCc2occc2C(=O)N2CCOCC2)cc1
inactive: [1] 100% | [2] 108% | [3] 81.8% | [4] 99.8% | [5] 103% | [6] 107% | [7] 100% | [8] 97.9% | [9] 108%

COc1cc(C(=O)c2cc(C(C)=O)c3c(C)cccn23)cc(OC)c1OC
inactive: [1] 88.6% | [2] 103% | [3] 64.6% | [4] 78.7% | [5] 96.7% | [6] 90.2% | [7] 97.1% | [8] 70.5% | [9] 96.7%

O=C(Nc1ccc(Cl)c(C(F)(F)F)c1)Nc1ccc2c(ccn2C(=O)c2cccc(F)c2)c1
active: [6] 9.11%
inactive: [1] 17% | [2] 39.8% | [3] 55% | [4] 39.7% | [5] 23.3% | [7] 62.9% | [8] 39.7% | [9] 38.4%

NS(=O)(=O)c1cccc(Nc2nc(SCC(=O)c3ccc(Cl)cc3)nc3c2CCC3)c1
inactive: [1] 96.7% | [2] 109% | [3] 87% | [4] 62.5% | [5] 63.9% | [6] 93.9% | [7] 94.9% | [8] 97.1% | [9] 86.2%

COc1ccc(/C=N/NC(=O)c2c(N)nn(C)c2Nc2ccccc2)cc1
inactive: [1] 19.1% | [2] 18.6% | [3] 35.1% | [4] 36.8% | [5] 33.3% | [6] 55.9% | [7] 57.2% | [8] 23.7% | [9] 18.9%

CCc1cc(O)ccc1Nc1cc(-c2ccc(-n3cccn3)cc2)[nH]n1
inactive: [1] 33.6% | [2] 77.4% | [3] 117% | [4] 69% | [5] 82.5% | [6] 60.9% | [7] 49.2% | [8] 43.2% | [9] 26.1%

CCNCCOc1ccc(/C(=C(/CC)c2ccc(Cl)cc2)c2ccc(OCCCN(C)C)cc2)cc1
active: [1] -84.8% | [2] -36.4% | [3] -71.1% | [4] -86% | [5] -70.7% | [6] -56.4% | [7] -95.2% | [8] -90% | [9] -89.2%

CC1(C)C=Cc2cc(/C(N)=N/C(N)=N/c3nc4ccccc4s3)ccc2O1
active: [9] -56.3%
inactive: [1] 57.7% | [2] 95.1% | [3] 101% | [4] 96.6% | [5] 89.8% | [6] 34.7% | [7] 87.9% | [8] 96.7% | [10] 108%
